Screening data (PubChem BioAssay)
Hits are enriched below; roughly 1.2% of the tested compounds scored in any of these assays.
RPL19A-GFP yeast – alters RPL19A-GFP fluorescence in TOR pathway yeast screen | S. cerevisiae RPL19A-GFP strain, flow cytometry, 3 h; hits give low values | percent response vs DMSO, % at 10 µM | actives 0.3% (n = 330,000) | AID 2025;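 active means percent response vs DMSO below 50%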;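 further: median channel GFP fluorescence of the barcoded RPL19A-GFP strain; ratio of sample median GFP to plate DMSO average so 100% = DMSO; lower means less RPL19A-GFP as with rapamycin TOR inhibition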
LAP4-GFP MLPCN – yeast TOR pathway LAP4-GFP modulation; actives 0.34% (n = 320,000); S. cerevisiae LAP4-GFP multiplex, flow cytometry GFP, 3 h; median GFP as percent of DMSO wells; GFP response vs DMSO, % at 10 µM;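 active means GFP response vs DMSO above a set limit, about the screen mean plus 3 SD, cut at about 150% in these data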
MEP2 TOR yeast – yeast TOR pathway MEP2-GFP modulation. actives 0.51% (n = 330,000). GFP response vs DMSO, % at 10 µM. S. cerevisiae MEP2-GFP strain, flow cytometry GFP, 3 h; 100% = DMSO control level. AID 2016;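 active means GFP response versus DMSO above a set limit, roughly screen mean plus 3 SD, cut at about 180% in these data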;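 further: median GFP fluorescence of the barcode-gated MEP2-GFP cells per well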
DSG3 Ab inh – inhibitors of pemphigus antibody binding to human desmoglein-3; AID 588358; binding (percent of control), % at 10 µM; P32926; DSG3-coupled beads, scFv-anti-DSG3-GFP binding, flow cytometry; hits give low values; actives 0.48% (n = 310,000);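 active means binding more than 3 SD below its plate's average and above zero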;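 further: hits lower antibody fragment binding to DSG3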
AGP1 TOR yeast – modulators of TOR pathway AGP1-GFP in S. cerevisiae | AID 2066 | actives 0.02% (n = 320,000) | S. cerevisiae AGP1-GFP multiplex flow cytometry, 3 h; GFP as percent of DMSO wells | GFP response vs DMSO, % at 10 µM;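 active means GFP response relative to DMSO above a set limit, near screen average plus 3 SD, cut at about 150% in these data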;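 further: median GFP channel fluorescence of the gated AGP1 strain per well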
CIT2-GFP yeast – alters CIT2-GFP fluorescence in TOR pathway yeast screen; GFP response vs DMSO, % at 10 µM; AID 2029; S. cerevisiae CIT2-GFP strain, flow cytometry, 3 h; 100 means same as DMSO wells; actives 0.065% (n = 320,000);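 active means GFP response relative to DMSO above a set limit, near the screen mean plus 3 SD, cut at about 150% in these data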;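 further: ratio of well median GFP fluorescence to mean of DMSO wells on the plate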
LAP4 cherry2 – yeast LAP4-GFP modulation, second cherry pick; GFP response vs DMSO, % at 10 µM; AID 2621; shares compounds with LAP4-GFP MLPCN; actives 20% (n = 590); S. cerevisiae LAP4-GFP strain, flow cytometry GFP, 3 h;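 active means GFP signal as percent of the solvent control above about 150%, meaning raised reporter expression, limit read from the data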;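 further: ratio of well median GFP fluorescence to plate DMSO mean so 100% = DMSO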
MEP2-GFP pick2 – reconfirmed MEP2-GFP TOR pathway modulator in yeast; shares compounds with LAP4-GFP MLPCN; S. cerevisiae MEP2-GFP strain, flow cytometry GFP, 3 h; GFP response vs DMSO, % at 10 µM; actives 10% (n = 590);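 active means GFP signal above 150% of the solvent control wells, that is a rise of more than half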;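 further: median channel GFP fluorescence of all gated yeast cells per well; ratio of median GFP to plate DMSO average so 100% = DMSO level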
RPL19A-GFP pick2 – reconfirmed modulator of RPL19A-GFP TOR reporter in yeast; shares compounds with LAP4-GFP MLPCN; S. cerevisiae RPL19A-GFP strain, flow cytometry GFP, 3 h; hits give low values; 100% means same as DMSO wells; GFP response vs DMSO, % at 10 µM; actives 3% (n = 590);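 active means under 65% GFP response relative to DMSO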;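 further: median GFP channel fluorescence per well over the all cells gate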
CIT2 GFP CP2 – second confirmation of modulators of TOR reporter CIT2-GFP in yeast; shares compounds with LAP4-GFP MLPCN; GFP response vs DMSO, % at 10 µM; S. cerevisiae CIT2-GFP strain, flow cytometry GFP, 3 h; DMSO control wells read 100%; AID 2624; actives 8% (n = 590);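 active means GFP response vs DMSO above about 150%, limit read from the data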;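 further: median green fluorescence per well over all gated yeast cells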
AGP1-GFP pick2 – second confirmation of modulators of TOR reporter AGP1-GFP in yeast; 590 tested, under 10 active; percent response vs DMSO, % at 10 µM; S. cerevisiae AGP1-GFP strain, flow cytometry GFP, 3 h; AID 2643; shares compounds with LAP4-GFP MLPCN;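 active means over 150 percent of DMSO response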;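 further: median GFP channel fluorescence over all cells without mother daughter split; sample median GFP divided by mean DMSO control so 100% equals DMSO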
s288c autofluor – yeast s288c autofluorescence artifact, counter-screen; fluorescence change (kMESF span) at 33 µM; shares compounds with LAP4-GFP MLPCN; AID 2757; S. cerevisiae s288c, 520 nm autofluorescence, flow cytometry, 3 h; hits give high values; zero means same as solvent-only cells; 610 tested, under 10 active;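 active means fluorescence span over the dose series, or activity score, above about 33, limit read from the data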
s288c autofl DR – TOR screen hit shows autofluorescence in yeast s288c; shares compounds with LAP4-GFP MLPCN; S. cerevisiae s288c parental, compound autofluorescence, flow cytometry, 3 h; fluorescence change (span) at 33 µM; 110 tested, under 10 active; AID 488829;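 active means fluorescence change span, or the activity score built from it, above 25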
TORC1 bypass gr – compounds blocking wildtype yeast growth but not TORC1 bypass cells; 120 tested, under 10 active; growth rating (0-3) at 30 µM; shares compounds with LAP4-GFP MLPCN; S. cerevisiae BY4741 spot growth rating, 48-72 h; hits give low values;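 active means growth rating at most 1 for wild type yeast while the TORC1 bypass strain still grows fully, rated 3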
The depositor's hits bear a star; ? = inconclusive; . = no result shown.

SMILES	RPL19A-GFP yeast	LAP4-GFP MLPCN	MEP2 TOR yeast	DSG3 Ab inh	AGP1 TOR yeast	CIT2-GFP yeast	LAP4 cherry2	MEP2-GFP pick2	RPL19A-GFP pick2	CIT2 GFP CP2	AGP1-GFP pick2	s288c autofluor	others
CCC(C)NC(=O)Cn1nc(Cc2ccncc2)c2ccccc2c1=O (configuration not stated)	105	88	100	103	74	?	.	.	.	.	.	.
CCCCC(=O)NNC(=S)NC(=O)c1ccc(C)cc1	96	193*	114	107	129	111	.	.	.	.	.	1.1	s288c autofl DR=0.89;TORC1 bypass gr=3
C#CCOCCOCCOCCNc1nc(N2CCN(C(=O)[C@H]([C@@H](C)CC)n3cc([C@@H](N)Cc4ccc(O)cc4)nn3)CC2)nc(N2CCN(C(=O)[C@H](CCCCN)n3cc([C@@H](N)CC(C)C)nn3)CC2)n1	59	301*	839*	.	153*	129	107	115	97	115	98	.
CSCC[C@H](NC(=O)OC(C)(C)C)C(=O)N1CCC(C(=O)N[C@H](C(=O)O)C(C)C)CC1	102	108	111	102	101	99	.	.	.	.	.	.
COc1ccc(-c2[nH]c3ccccc3c2SCCNC(=O)c2ccccc2)cc1	66	217*	662*	104	140	148	98	100	100	97	100	.
CC(=O)Oc1ccc(/C=c2\sc3ncnn3c2=O)cc1	102	153*	91	107	85	99	.	.	.	.	.	0.5
CN1C(=O)[C@@H]2C[C@@]3([C@@]45C[C@H]6C(=O)N(C)[C@@H](Cc7ccccc7)C(=O)N6[C@@H]4Nc4ccccc45)c4ccccc4N[C@H]3N2C(=O)[C@@H]1Cc1ccccc1	99	155*	94	95	94	129	97	96	103	108	100	.
Fc1cccc(Nc2ncnc3c2cnn3-c2ccccc2)c1	91	157*	99	104	93	69	133	103	87	86	88	0
CC(C)(C)c1nnc(N/N=C/c2cc(Br)ccc2O)n(N)c1=O	88	185*	103	114	99	95	215*	140	98	114	105	1.3
O=C(NNC(=S)NC(=O)c1ccco1)c1ccc(F)cc1	98	218*	116	.	120	103	.	.	.	.	.	1.5
COc1cccc(C(=O)Nc2ccccc2)c1	95	93	100	102	102	102	.	.	.	.	.	.
COc1ccc(C(=O)N/C(=C\c2ccc(Cl)cc2)C(=O)NCc2ccncc2)cc1	.	.	.	102	.	.	.	.	.	.	.	.
COc1ccc(N2C(=O)CC(Sc3ncn[nH]3)C2=O)c(OC)c1 (configuration not stated)	96	124	88	95	97	103	.	.	.	.	.	0.61
CC(C)(O)c1ccccc1CC[C@@H](SCC1(CC(=O)O)CC1)c1cccc(/C=C/c2ccc3ccc(Cl)cc3n2)c1	97	111	95	115	90	84	.	.	.	.	.	.
Cc1c(Cl)cccc1NC(=S)N(CCCN1CCOCC1)Cc1cccs1	103	95	128	83	97	99	.	.	.	.	.	.
CCC(C)NC(=O)Nc1ccc(C)cc1C (configuration not stated)	99	105	102	102	100	95	.	.	.	.	.	.
CC(OC(=O)c1cnccn1)C(=O)c1ccccc1 (configuration not stated)	83	90	83	100	79	82	.	.	.	.	.	.
C/C(=N\NC(=O)c1ccc(C(C)(C)C)cc1)c1ccccn1	.	.	.	.	.	.	.	.	.	.	.	.	s288c autofl DR=0.52;TORC1 bypass gr=3
Cc1cc(CNC(=O)COC(=O)c2ccc(Cl)c(N)c2)cc(C)c1O	87	118	110	101	99	89	.	.	.	.	.	.
COc1ccc(CN2C(=O)C(CC(=O)NCc3cccs3)CC(C(=O)N3CCOCC3)=C2C)cc1 (configuration not stated)	.	.	.	97	.	.	.	.	.	.	.	.
Nc1ccccc1C#Cc1cnccn1	99	113	96	100	89	91	.	.	.	.	.	.
COCCNc1nc(-c2cc(C(=O)Nc3ccccc3)on2)cc(C(C)C)n1	88	133	92	.	70	62	103	102	98	96	101	.
COc1cc(SSc2cc(OC)cc([N+](=O)[O-])c2N)c(N)c([N+](=O)[O-])c1	58	236*	83	101	88	108	.	.	.	.	.	1
Cc1cc2ccccc2n1CCNC(=O)c1ccccc1	102	105	98	?	105	97	.	.	.	.	.	.
CCCOc1ccc(C(=O)NNC(=S)NC(=O)c2ccccc2)cc1	108	152*	94	90	113	100	.	.	.	.	.	1
CC(=O)c1cccc(NC(=O)c2ccc3c(c2)CCCC3)c1	103	101	100	111	99	98	.	.	.	.	.	.
Oc1c(I)cc(Cl)c2cccnc12	85	286*	112	92	81	78	226*	216*	77	176*	106	2.1	s288c autofl DR=2.9;TORC1 bypass gr=0
N/C(=N\OC(=O)c1cccc(Br)c1)c1ccccc1	93	178*	103	108	63	120	.	.	.	.	.	0.1
O=S(=O)(/N=C(/Sc1ccccc1)c1ccccc1)c1ccccc1	94	190*	90	96	83	62	.	.	.	.	.	0.1
CCN(CC)CCNC(=O)C(Cl)=C1C(Cl)=C(Cl)C(Cl)=C1Cl	.	.	.	121	.	.	.	.	.	.	.	.
